The whole screen tested about 360,000 compounds, of which about 4,200 (1.2%) were called active.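 Rule for the calls: active = mean replicate inhibition at least 60% with every replicate also reaching 60%; inconclusive = only one of the two criteria is met; inactive = mean below 60% and not all replicates reaching 60%.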 The sample as a whole holds a higher share of actives than the screen did.

The nature of the assay: inhibitors of PAX8-driven TPO luciferase reporter, primary screen, RMG-I cells, single concentration (AID 652154).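 Note: luciferase light reporting Pax8 driven TPO promoter activity; plate controls were median of neutral control wells for no effect and mitoxantrone controls for full effect.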 The note with it: SteadyGlo, 24 h, at 12.6 µM, active compounds read high. (In general: In a reporter assay the amount or activity of a reporter protein is the signal.)
Take `O=C(CCCO)N/N=C/c1cc(Br)ccc1O`: the inhibition (commonly the change of the read-out against control, counted positive when it falls) is 65% (active).

Regarding `C[C@H](CO)N1C[C@H](C)[C@H](CN(C)C(=O)Nc2ccc3c(c2)OCO3)Oc2ccc(NS(=O)(=O)c3ccc(Cl)cc3)cc2CC1=O`, the inhibition is -20.9% (inactive). Under `CN(O)C(=S)c1ccccc1` stands 82% (active); under `C[C@H]1CN([C@@H](C)CO)C(=O)c2cccc(NC(=O)Nc3ccc(C(F)(F)F)cc3)c2O[C@H]1CN(C)C(=O)NC1CCCCC1`, 92.2% (active).

Consider `O=C(c1cccnc1)N1CC[C@H]2[C@H](CO)Nc3ccc(-c4ccc(F)cc4)cc3[C@H]21`, for which the inhibition is 1.77% (inactive). The value for `O=C(N[C@H]1CC[C@H](CCn2cc(C3(O)CCCC3)nn2)O[C@H]1CO)C1CC1` was 13.3% (inactive); that for `CCCC#Cc1ccc([C@H]2[C@@H](CO)N3CCCCN(S(=O)(=O)Cc4ccccc4)C[C@H]23)cc1` was 86.5% (active); that for `COc1ccc(CNC(=O)COC(=O)C(CCSC)N2C(=O)c3ccccc3C2=O)cc1` (stereo unspecified) was -2% (inactive). Under `CN1C(=O)c2cc(NC(=O)c3cscn3)ccc2OC[C@@H]2O[C@H](CC(=O)N3CCCCC3)CC[C@H]21` stands -16.1% (inactive); under `CCN1[C@@H]2c3cccc(=O)n3C[C@H]1[C@H](CO)[C@H]2C(=O)NC1Cc2ccccc2C1`, -4.92% (inactive). Regarding `Cc1ccc(S(=O)(=O)Nc2ccc3c(c2)C(=O)N([C@@H](C)CO)C[C@@H](C)[C@@H](CN(C)Cc2ccc(C(F)(F)F)cc2)OCCCC[C@@H](C)O3)cc1`, the inhibition was 105% (active). The value for `C[C@H]1CN([C@@H](C)CO)C(=O)c2cc(NC(=O)Nc3ccccc3)ccc2O[C@H]1CN(C)C(=O)Nc1ccc(F)cc1` was -5.44% (inactive); that for `COc1ccccc1NC(=O)N1CC(=O)N2[C@H](CO)[C@H](c3ccc(C#Cc4ccccc4)cc3)[C@H]2C1` was -18.8% (inactive).

For the compound `Cc1ccccc1S(=O)(=O)N1[C@@H](C#N)[C@H](c2ccccc2)[C@@H]1CO`, the inhibition was -4.36% (inactive).

As to `C[C@@H]1CCCCO[C@H](CN(C)Cc2ccc(Cl)c(Cl)c2)[C@@H](C)CN([C@@H](C)CO)C(=O)c2cc(NC(=O)Nc3ccccc3)ccc2O1`, the inhibition was 93.9% (active). Take `Cc1ccc(-c2cc(C(=O)N/N=C/C=C/c3ccccc3)n[nH]2)o1`: the inhibition is 47.7% (inactive). The value for `O=c1cc(O)c(-c2cccc(C(F)(F)F)c2)c(Cl)[nH]1` was 4.02% (inactive); that for `COc1cccc2c1C(=O)c1c(O)c3c(c(O)c1C2=O)CC(O)(C(C)=NNC(=O)c1ccc(Cl)c(Cl)c1)CC3OC1CC(N)C(O)C(C)O1` (stereo unspecified) was 107% (active).

As for `COc1cccc(C#Cc2ccc([C@H]3[C@@H](CO)N(C(=O)c4ccccn4)[C@H]3C#N)cc2)c1`, the inhibition is 92.4% (active). The value for `C[C@H](O)C#Cc1ccc2c(c1)O[C@H](CN(C)C)[C@@H](C)CN([C@H](C)CO)S2(=O)=O` was -9.29% (inactive). Consider `CN(C)CC#Cc1ccc([C@@H]2[C@H](CO)N3CCCCN(C(=O)NC4CCCC4)C[C@@H]23)cc1`, for which the inhibition was 6.59% (inactive). `C[C@H]1CN([C@@H](C)CO)S(=O)(=O)c2ccc(C3=CCCC3)cc2O[C@H]1CN(C)C(=O)Nc1ccc2c(c1)OCO2`: the inhibition is 19.4% (inactive). The value for `C[C@@H]1CN([C@H](C)CO)C(=O)c2cc(NC(=O)c3ccncc3)ccc2O[C@@H]1CN(C)C(=O)Nc1ccc(F)cc1` was -12.7% (inactive); that for `O=C(c1ccncc1)N1CC(=O)N2[C@H](CO)[C@@H](c3ccc(-c4cccnc4)cc3)[C@H]2C1` was 7.54% (inactive); that for `COc1ccc(S(=O)(=O)Nc2ccc3c(c2)C(=O)N([C@@H](C)CO)C[C@@H](C)[C@H](CN(C)C(=O)CCC(F)(F)F)OCCCC[C@H](C)O3)cc1` was 6.54% (inactive). Take `CCCCCCCCN1C(=O)[C@@H](CC(=O)NCc2ccccc2)C[C@@]2(C(=O)OC)C1=C[C@H](C(C)(C)C)O[C@@H]2C`: the inhibition was 19.6% (inactive).

For `C[C@@H]1CN([C@H](C)CO)C(=O)c2cc(NC(=O)CCCN(C)C)ccc2O[C@@H](C)CCCCO[C@H]1CN(C)CC1CCCCC1`, the inhibition is -3.49% (inactive). `O=C(C1CCCC1)N1CCCCN2[C@@H](CO)[C@H](c3ccc(-c4cccc(F)c4)cc3)[C@@H]2C1`: the inhibition is 6.9% (inactive). Under `CN(C(=O)CN1C(=O)S/C(=C\c2ccccc2F)C1=O)C1CCS(=O)(=O)C1` (stereo unspecified) stands 10.3% (inactive). Regarding `O=C(C[C@@H]1C=C[C@H](NC(=O)Nc2ccccc2F)[C@@H](CO)O1)NCc1ccccc1`, the inhibition is 1.09% (inactive). Under `COc1ccc2nc3n(c(=O)c2c1)-c1ccc(Cl)cc1C(=O)NC3Cc1ccccc1` (stereo unspecified) stands 82.6% (active); under `CN1CCN(c2ccc(NC(=O)c3ccc4c(c3)[nH]c(=O)n4Cc3ccc(F)cc3)cc2)CC1`, 1.33% (inactive); under `CO[C@@H]1CN(C)C(=O)c2cc(NC(=O)c3cnccn3)ccc2OC[C@@H](C)N(CC2CC2)C[C@H]1C`, 6.97% (inactive).

`C/C=C/c1ccc([C@@H]2[C@H](CO)N(CC3CCCC3)C23CN(C(=O)CC)C3)cc1`: the inhibition was 18.8% (inactive). As for `Cc1ccc(NC(=O)c2nc[nH]c2C(=O)N[C@@H](CCCCNC(=O)OC(C)(C)C)C(=O)OC(C)(C)C)cc1`, the inhibition was 64% (active). Under `CS(=O)(=O)Nc1cccc(-c2cn3ccccc3n2)c1` stands -44.1% (inactive). Under `C[C@H](CO)N1C[C@H](C)[C@@H](CN(C)Cc2ccccn2)Oc2ncc(C3=CCCC3)cc2C1=O` stands -41% (inactive). Under `COc1ccc(S(=O)(=O)N(C)C[C@@H]2OCCCC[C@@H](C)Oc3ccc(NS(=O)(=O)c4ccccc4)cc3C(=O)N([C@@H](C)CO)C[C@H]2C)cc1` stands 19.7% (inactive); under `CO[C@@H]1CN(C)C(=O)c2ccc(NC(=O)Nc3c(C)noc3C)cc2OC[C@H](C)N(CC2CC2)C[C@H]1C`, 4.7% (inactive); under `CCOC(=O)c1c(C)[nH]c(C)c1S(=O)(=O)NCCCc1ccco1`, -4.09% (inactive). As to `N#Cc1c(NC(=O)C2CC(Cl)=CCC2C(=O)O)sc2c1CCCCC2` (stereo unspecified), the inhibition was -9.86% (inactive).

The values are drawn from PubChem BioAssay AID652154 (Broad Institute, 2013).
